What all share (format): functional
The target in assay [1] is Solute carrier family 2, facilitated glucose transporter member 1 (Homo sapiens) (UniProt P11166). The assay is described as follows: ST_JUDE_LEISH: Cytotoxicity at 2uM final concentration against transgenic Leishmania Mexicana promastigotes LmGLUT1 that are glucose transport deficient and complemented with the human glucose transporter GLUT1. Activity is measured by DNA content using SYBR green in vitro.

Assay [2] deals with Hexose transporter 1 (Plasmodium falciparum) (UniProt O97467). Nature of the assay: ST_JUDE_LEISH: Cytotoxicity at 2uM final concentration against transgenic Leishmania Mexicana promastigotes LmPfHT that are glucose transport deficient and complemented with the Plasmodium falciparum hexose transporter. Activity is measured by DNA content using SYBR green in vitro.
Assay [3] deals with Glucose transporter (Leishmania mexicana) (UniProt O61059). Nature of the assay: ST_JUDE_LEISH: Cytotoxicity at 2uM final concentration against transgenic Leishmania Mexicana promastigotes LmGT2 that are glucose transport deficient and complemented with the L. Mexicana glucose transporter 2. Activity is measured by DNA content using SYBR green in vitro.

Solute carrier family 2, facilitated glucose transporter member 1 (Homo sapiens), sequence (P11166 whole entry): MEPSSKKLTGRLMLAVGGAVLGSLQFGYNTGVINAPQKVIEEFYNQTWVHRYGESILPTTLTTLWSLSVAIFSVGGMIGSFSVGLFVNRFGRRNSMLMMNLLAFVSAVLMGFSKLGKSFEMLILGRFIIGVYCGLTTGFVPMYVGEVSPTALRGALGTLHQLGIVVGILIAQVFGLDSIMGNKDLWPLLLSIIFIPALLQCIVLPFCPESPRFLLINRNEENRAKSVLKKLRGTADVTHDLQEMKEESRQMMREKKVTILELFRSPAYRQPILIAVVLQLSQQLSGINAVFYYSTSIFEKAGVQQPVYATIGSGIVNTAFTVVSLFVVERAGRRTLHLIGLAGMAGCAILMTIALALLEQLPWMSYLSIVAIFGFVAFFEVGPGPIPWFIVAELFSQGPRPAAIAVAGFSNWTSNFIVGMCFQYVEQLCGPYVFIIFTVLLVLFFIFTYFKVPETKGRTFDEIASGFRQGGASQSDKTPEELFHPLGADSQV

A word on the inhibition: it is the relative decrease from the control value, in per cent. As to `O=C(C=Cc1ccc(F)cc1)NC1CCC(CCN2CCc3ccc(-c4cnccn4)cc3CC2)CC1` (stereo not given), the values for the inhibition in assay [1], in assay [2] and in assay [3] were 0.54%, -0.24% and 1.49%, respectively.

Consider `O=C(C=Cc1ccc(Cl)c(Cl)c1)NCCCCCN1CCCC(CCCNC(=O)c2cccs2)C1` (stereo not given), for which the inhibition in assay [1] is 6.06%; in assay [2] it was 3.58%; in assay [3], 5.16%.

For the molecule `CC(C)CC(NC(=O)c1cccc(OCCN2CCOCC2)c1)C(=O)NC(/C=N/NC(=O)c1ccccc1)CCc1ccccc1` (stereo not given), the inhibition in assay [1] was found to be 7.09%; in assay [2], 8.91%; in assay [3] it was 5.71%.

As for `CCOc1cc(C(=O)NCCCN2CCCCC2C)ccc1-c1nc2cc(Cl)ccc2[nH]1` (stereo not given), the inhibition is 2.37% in assay [1], 2.23% in assay [2] and 0.87% in assay [3].

For the molecule `Cc1ccc2nc(Cl)c3cc(C(=O)NCCCN4CCCC4)sc3c2c1`, the inhibition in assay [1] turned out to be 8.7%; in assay [2] it was 10.2%; in assay [3] it was 9.6%.

As for `O=C(/C=C/c1ccc(Cl)c(Cl)c1)NC1CCN(CCCNC(=O)c2cccc(Cl)c2)CC1`, the inhibition came out at 6.07% in assay [1], 6.03% in assay [2] and 7.01% in assay [3].

In the case of `O=C(N[C@@H](CC1CCCCC1)C(=O)NCCN1CCCCC1)c1ccc(O)c(-c2ccc(Cl)c(Cl)c2)c1`, the inhibition in assay [1] was 0.75%; in assay [2], 1.44%; in assay [3] it was 0.7%.

As for `COc1ccc(-c2cccc(NC(=O)c3cccc(Cl)c3)c2)cc1CN1CCN(C)CC1`, the inhibition in assay [1] was determined as 11.2%; in assay [2], 12%; in assay [3], 7.77%.

Turning to `CC1(C)NC(N)=NC(=N)N1OCCNCc1ccc(Cl)cc1`, the inhibition worked out at 4.58% in assay [1], 4.01% in assay [2] and 3.92% in assay [3].

As to `COc1cc2nc(N3CCC(CNC(=O)c4ccc(-c5ccc(C(F)(F)F)cc5)cc4)CC3)nc(N)c2cc1OC`, the inhibition was 2.82% in assay [1], 2.34% in assay [2] and -0.23% in assay [3].

Turning to `Cc1ccc2nc(C)cc(N/N=C/c3ccc([N+](=O)[O-])cc3)c2c1`, the inhibition is 104% in assay [1], 101% in assay [2] and 104% in assay [3].

For `O=S(=O)(c1c(Cl)cc(Cl)cc1Cl)N1CCCCC(c2ccc(Cl)cc2)=N1`, the values for the inhibition in assay [1], in assay [2] and in assay [3] were -1.49%, -1.87% and -1.41%, respectively.

Regarding `O=C(Nc1ccc(OC2CCN(Cc3ccccc3)CC2)c(Cl)c1)c1ccc(F)cc1`, the inhibition was 2.05% in assay [1], 2% in assay [2] and 1.68% in assay [3].

`O=C(Nc1cccc(CN2CCCN(CC3CCCCC3)CC2)c1)c1cc2ccccc2s1`: the values for the inhibition in assay [1], in assay [2] and in assay [3] were 1.81%, 0.88% and -8.67%, respectively.

On to `Cc1cccc(CNc2nc(C)cc(NCCC(=O)NCCOc3ccccc3)n2)c1`, for which the inhibition in assay [1] is 6.22%; in assay [2], 3.29%; in assay [3] it was -0.13%.

As for `CC(C)c1cc2c(ccc3nc(N)nc(N)c32)o1`, the results for the inhibition in assay [1], in assay [2] and in assay [3] were 3.76%, 5.34% and 2.93%, respectively.

Turning to `Fc1ccc(CNc2nc(-c3ccc(F)c(C(F)(F)F)c3)n(-c3cccc(C(F)(F)F)c3)n2)cc1`, the inhibition in assay [1] is 4.39%; in assay [2], 5.8%; in assay [3] it was 3.42%.

On to `COc1ccccc1C1CCN(C2CCC(NC(=O)/C=C/c3ccc(C(F)(F)F)cc3)CC2)CC1` (stereo not given), for which the values for the inhibition in assay [1], in assay [2] and in assay [3] were 1.41%, 2.17% and 2.85%, respectively.

As to `CC1(C)NC(N)=NC(=N)N1OCCCOc1ccccc1Cl`, the figures for the inhibition in assay [1], in assay [2] and in assay [3] were 8.95%, 10% and 12%, respectively.

`Cc1cccc2nc(-c3cccc(-c4ccc(NC(=O)CN5CCOCC5)cc4)c3)[nH]c12`: the inhibition in assay [1] was 4.78%; in assay [2] it was 4.5%; in assay [3] it was 2.97%.

As to `Cc1cc(-c2ccc(NC(=O)Nc3ccc4nccc(N5CCN(C)CC5)c4c3)cc2C)cc(C)n1`, the inhibition amounted to 7.15% in assay [1], 5.84% in assay [2] and 8.51% in assay [3].

Consider `O=C(/C=C/c1ccc(Cl)c(Cl)c1)N1CCCC(CCCN2CCC(c3c[nH]c4ccccc34)CC2)C1` (stereo not given), for which the inhibition in assay [1] was 4.23%; in assay [2], 3.51%; in assay [3], -0.35%.

On to `CN(C)c1ccc(C=C2SC(=O)N=C2Nc2ccccc2)cc1`, for which the inhibition was 1.62% in assay [1], 0.09% in assay [2] and 0.57% in assay [3].

`N#Cc1ccc(C=Cc2nccc3c2[nH]c2ccccc23)cc1`: the inhibition in assay [1] stood at 10.9%; in assay [2], 9.49%; in assay [3], 9.13%.

Regarding `CC1CCN(CC[C@H]2CCCN2S(=O)(=O)c2cccc(NC(=O)Nc3ccc(C(F)(F)F)cc3)c2)CC1`, the inhibition in assay [1] is 0.63%; in assay [2], 1.64%; in assay [3], -0.02%.

With `CCN(CC)C(=O)C1CCN(C(C(=O)N2CCN(CC(=O)N3CCCC3)CC2)c2cc3ccccc3o2)CC1` (stereo not given), the inhibition turned out to be 2.21% in assay [1], 0.62% in assay [2] and 1.61% in assay [3].

Regarding `Fc1cccc(C=NNc2ccnc3cc(Cl)ccc23)c1`, the inhibition worked out at 3.49% in assay [1], 4.64% in assay [2] and 0.64% in assay [3].

Turning to `CC(CCCCCC(=O)Nc1ccc(CC(C)NCCc2cccc(Cl)c2)cc1)NCCc1cccc(Cl)c1` (stereo not given), the inhibition is 12.9% in assay [1], 10.6% in assay [2] and 9.83% in assay [3].

In the case of `O=C(Nc1ccc2c(c1)CCN2C1CCN(Cc2cccc3cc[nH]c23)C1)c1ccco1` (stereo not given), the inhibition in assay [1] was 0.46%; in assay [2], -0.85%; in assay [3] it was 1.83%.

As for `N#Cc1cccc(NC(=O)c2ccc(S(=O)(=O)NCC3CCCN3CC3CCCCC3)cc2)c1` (stereo not given), the inhibition in assay [1] amounted to 2.47%; in assay [2] it was 4.27%; in assay [3], 1.88%.

Turning to `CCCN(Cc1nnc(-c2cccs2)o1)C(=O)C1COc2ccccc2O1` (stereo not given), the inhibition in assay [1] was 1.59%; in assay [2], 3.17%; in assay [3], 1.58%.

As to `Cc1[nH]c(C)c(-c2ccc(/C=C/c3ccccn3)cc2)c(=O)c1Cl`, the inhibition was determined as 4.28% in assay [1], 4.49% in assay [2] and 5.12% in assay [3].

With `CCCN(C(=O)c1ccccc1C)c1nnc(-c2cccc(C)c2)s1`, the results for the inhibition in assay [1], in assay [2] and in assay [3] were -3.02%, -1.93% and -2.31%, respectively.

In the case of `CC(C)(CNCc1ccc(C(F)(F)F)cc1)c1nc(-c2ccnc(N)n2)c(-c2ccc(Cl)c(O)c2)[nH]1`, the inhibition in assay [1] worked out at 1.5%; in assay [2], 0.51%; in assay [3] it was 2.94%.

On to `CCOC(=O)c1ccc2[nH]c(-c3ccc(C(=O)NCc4ccc(C(C)(C)C)cc4)cc3)nc2c1`, for which the inhibition in assay [1] was 4.63%; in assay [2] it was 2.27%; in assay [3], 1.02%.

Values taken from ChEMBL document CHEMBL3433997, “St. Jude Leishmania screening dataset” (2016).
